Screening results deposited in PubChem BioAssay by Emory University Molecular Libraries Screening Center.
14-3-3g Raf – modulators of human 14-3-3 gamma - Raf peptide interaction; FP, 14-3-3gamma / TMR-pS259-Raf peptide binding; inhibition, % at 40 µM; hit rate 0.19% among 160,000; AID 422; in the data active = inhibition above about 30%;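 note: 0% = protein plus tracer without compound and 100% = blank with tracer alone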
Target sequence (P61981 whole entry, looked up): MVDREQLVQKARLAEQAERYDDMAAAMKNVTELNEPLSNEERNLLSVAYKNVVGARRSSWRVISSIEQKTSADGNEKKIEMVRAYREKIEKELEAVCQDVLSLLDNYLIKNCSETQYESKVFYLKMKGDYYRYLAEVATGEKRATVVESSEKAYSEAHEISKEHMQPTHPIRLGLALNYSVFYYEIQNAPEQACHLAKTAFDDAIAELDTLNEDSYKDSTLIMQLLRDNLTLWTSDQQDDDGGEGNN
* marks the source's active call; other numbers are inactive results; ! = a repeat was not active. The full list was thinned out, with hits kept by preference.

SMILES	14-3-3g Raf
CC1=C(C(=O)OCCOc2ccccc2)C(c2cccc([N+](=O)[O-])c2)NC(=O)N1C (stereo unspecified)	-2
O=C(Nc1ccccn1)C12CC3CC(CC(Br)(C3)C1)C2	-5
CCN(CC)C(=O)C[n+]1ccc(C(N)=O)cc1	-1
COc1ccc(CNc2nc(-c3ccco3)cc(C(F)(F)F)n2)cc1	-6
C=CCN(CC=C)C(=O)C[n+]1ccc(C(N)=O)cc1	40*
CSc1nnc2c(n1)OC(c1ccncc1)Nc1ccccc1-2 (stereo unspecified)	-7
CCOc1cccc(C2Nc3ccccc3-c3nnc(SC)nc3O2)c1OC (stereo unspecified)	-1
Cn1cc(CCC(=O)N2CCCC2)c2ccccc21	-1
Cc1oc(NC(=O)C(F)(F)F)c(C#N)c1C	33*
Cc1ccc(C2=CC(c3ccc(C)cc3)n3nnnc3N2)cc1 (stereo unspecified)	1
NC1=NC(=O)C(CC(=O)Nc2ccccc2Br)S1 (stereo unspecified)	9
COC(=O)c1c(C)[nH]c(C(=O)CSc2nc(C)nc3sc4c(c23)CCC4)c1C	0
Cc1nc(C#N)c(NCc2ccco2)o1	4
COc1cc(NS(=O)(=O)c2ccc(NC(=O)c3ccc(Cl)cc3)cc2)ncn1	8
CCc1ccc(NS(=O)(=O)c2ccc3[nH]cc(C(=O)NCc4ccccn4)c(=O)c3c2)cc1	172*
COc1ccc(-n2c(=O)[nH]cc(C(=O)Nc3ccc4c(c3)OCCO4)c2=O)cc1	-10
Cc1sc2nc(SCC(=O)N3CCN(CCO)CC3)n(-c3ccccc3)c(=O)c2c1C	-4
COc1ccc(Nc2cc(C)nc3c(C)cccc23)cc1	-6
COC(=O)c1ccc(C2C3=C(CCCC3=O)Nc3ccc4nc(C)ccc4c32)cc1 (stereo unspecified)	1
Cc1cccc(C2C=C(c3ccc(Br)s3)Nc3nnnn32)c1 (stereo unspecified)	48*
O=C(Nc1nnc(-c2ccc(Br)cc2)s1)c1ccc([N+](=O)[O-])cc1	1
Cc1cccc(C(=O)Nc2ccc(-c3nc4ccc(C)cc4s3)cc2)c1	-11
Cc1ccc(C)c(Nc2ccc3nonc3c2[N+](=O)[O-])c1	-10
CCN(CC)c1nc(N2CCOCC2)nc(C)c1[N+](=O)[O-]	-12
CCOc1ccc(N(C)S(=O)(=O)c2ccc3[nH]cc(C(=O)NCc4ccccc4)c(=O)c3c2)cc1	-12
SMILES	14-3-3g Raf
CCN(CC)C(=O)c1ccc2c(c1NCCO)C(=O)c1ccccc1C2=O	-311
O=C1Nc2ccccc2Oc2cc([N+](=O)[O-])cc(Oc3ccccc3)c21	-79
Cc1nc2ccccc2c(C(=O)O)c1C(=O)O	-3
CC(=O)Oc1c(-c2ccccc2)c2nc3ccccc3nc2c2ccccc12	33*
COc1ccc(C2=NN(CC(=O)N3CCN(c4ccccc4)CC3)C(=O)CC2)cc1	-3
OCCCc1nc2n(n1)C(c1ccco1)C=C(c1ccc(F)cc1)N2 (stereo unspecified)	-18
CCOC(=O)c1ccc(N2C(=O)c3cccc4c(Cl)ccc(c34)C2=O)cc1	-41
O=C1C2C(c3cccc(Br)c3)OC3(C(=O)c4ccccc4C3=O)C2C(=O)N1c1ccc([N+](=O)[O-])cc1 (stereo unspecified)	-16
CC(=O)OCCNc1cc(N2CCN(C)CC2)c2noc3c2c1C(=O)c1ccccc1-3	-70
O=C(CCS(=O)(=O)c1ccccc1)Nc1cccc(C(F)(F)F)c1	3
CCCS(=O)(=O)N1N=C(c2ccc(NS(C)(=O)=O)cc2)CC1c1ccccc1F (stereo unspecified)	71*
Cn1c(=O)c2c(nc(SCC(=O)O)n2C)n(C)c1=O	-3
COc1ccc(NC(=O)c2c(C)c(-c3ccc(C)cc3)nc3ccccc23)cc1	-21
COCCCNC(=O)c1ccc2c(c1)N(Cc1ccccc1)C(=O)CS2	3
CCc1ccc(NS(=O)(=O)c2ccc3[nH]cc(C(=O)NCc4ccc(C)cc4)c(=O)c3c2)cc1	-15
NC(=O)CSc1nnc(Nc2ccccc2)s1	-9
Cc1ccc(C(=O)NCCCNc2ccc([N+](=O)[O-])cc2)cc1	-8
Cc1ccc2ccc(C(Nc3ccccn3)c3cccc(Oc4ccccc4)c3)c(O)c2n1 (stereo unspecified)	-7
COc1ccc(C2CC(=O)C3=C(C2)NC(C)=C(C(=O)OC(C)C)C3c2cc3c(cc2Cl)OCO3)cc1 (stereo unspecified)	-8
Cc1ccccc1NC(=O)c1cc2c(ccc3ccccc32)oc1=N	-1
COc1cccc2c3c(c(C)nc12)CC(C)S3 (stereo unspecified)	-6
Cc1ccc(NC(=O)Cn2c3ccccc3c(=O)c3cc(C)ccc32)c(Br)c1	-15
CN(c1ccc(C(=O)NCc2ccccc2)cc1)S(=O)(=O)c1ccccc1	-4
COc1ccc(-n2c(=S)[nH]c3cc(C(=O)NCc4ccccc4Cl)ccc3c2=O)c(OC)c1	-5
CCN(CC)c1ccc(C2C3=C(CCCC3=O)Nc3ccc4ccccc4c32)cc1 (stereo unspecified)	-6
SMILES	14-3-3g Raf
O=C(O)C1Cc2c([nH]c3ccccc23)C(c2ccccc2[N+](=O)[O-])N1 (stereo unspecified)	53*
COC(=O)c1ccc2c(c1)NC(=O)CS2	-2
CC(C)(C)c1ccc(C(=O)Nc2c3c(nn2-c2cccc(Cl)c2)CS(=O)(=O)C3)cc1	-32
O=c1oc2ccccc2cc1C1=NN(c2ccccc2)C(c2ccccc2)C1 (stereo unspecified)	54*
O=C1c2cccc3c(Nc4ccccc4)ccc(c23)C(=O)N1c1ccccc1	-9
CCn1c(CSc2nnc(-c3cccnc3)n2-c2ccccc2C)nc2cc(C(=O)O)ccc21	127*
O=C(c1cnccn1)N1CCN(c2ccccc2F)CC1	-27
Cc1cccc(C)c1N(C)S(=O)(=O)c1ccc2[nH]cc(C(=O)NCc3ccccn3)c(=O)c2c1	44*
COc1ccc([N+](=O)[O-])cc1NC(=O)c1sc2nc(C)nc(N3CCCCC3)c2c1C	6
CC(=O)N1CCC2(CC1)CC(=O)c1cc(OCC(=O)NCc3ccccn3)ccc1O2	103*
COCCNc1ncnc2ccc(Br)cc12	8
Cn1c(=O)c(N)c2c3c(cccc31)C(=O)c1ccccc1-2	109*
COc1cccc(Oc2cc([N+](=O)[O-])cc3c2C(=O)Nc2ccccc2O3)c1	61*
Cn1c(=O)c(Nc2ccc(Br)cc2)c2c3c(cccc31)C(=O)c1ccccc1-2	151*
O=C(COc1ccc2c(c1)C(=O)CC1(CCCCC1)O2)NCc1ccccc1	-1
O=C(O)CCCNc1cc(N2CCCCCC2)c2noc3c2c1C(=O)c1ccccc1-3	67*
CSc1nnc2c(n1)OC(c1ccsc1)Nc1ccccc1-2 (stereo unspecified)	-3
CC(=O)Oc1c(C)cc(O)c2ccccc12	3
CCn1cc(C(=O)Nc2ccc(F)cc2)c2cc(OC)c(OC)cc2c1=O	4
CN(Cc1ccccc1)C(=O)c1cc2c(=O)oc3ccccc3c2s1	-5
C=CCOc1ccc(C2C3=C(CC(C)(C)CC3=O)N(CCC)C3=C2C(=O)CC(C)(C)C3)cc1	1
CCN(CC)c1cc(Nc2cc(C)ccc2C)c([N+](=O)[O-])c2nonc12	-1
